Experimental data from PubChem BioAssay AID602474 (National Center for Advancing Translational Sciences (NCATS), 2012).
Results filed as inconclusive are left out. The source made the active and inactive calls. Calls come from the whole dose curve; as a rule, active = well fitted inhibition curve with a large enough effect; inconclusive = small, poorly fitted or top-dose-only effect; inactive = no such curve, though single readings can be large or run the other way.

target: Luciferin 4-monooxygenase (Photinus pyralis) (UniProt P08659); assay: FLuc inhibitory activity for the follow-up compounds in a biochemical assay with a commercial detection reagent - BriteliteTM Plus (PerkinElmer); details: purified FLuc, Britelite Plus luminescence; series mostly up to 38.3 µM
Excerpt: NCGC Assay Overview: Firefly (Photinus pyralis) luciferase is one of the most commonly used transcriptional reporters. It is considered one of the more dynamically responsive reporters - that is, responsive to changes in reporter transcription - as it requires no post-translational modifications and is enzymatically active directly after protein synthesis (Wood, 1998). With no endogenous expression in mammalian cells and without the requirement of external excitation, it offers very little background signal, thus generally providing excellent signal to background for most assays. Previous profiling work to determine the prevalence of compounds that affect FLuc enzymatic activity (PubChem AID 411) identified that ~3% of the MLSMR library (then at ~72K) inhibited FLuc (Auld et al., 2008). […] Of the compounds identified in this profile that inhibited FLuc, 151 compounds were selected for further analysis, in an effort to better understand their mode of inhibiting FLuc. The assay described here was to determine the activity of the compounds in a FLuc assay that used a commercial formulation of detection reagent (BriteliteTM Plus; PerkinElmer).
NCGC Assay Protocol Summary: Reagents: Britelite Plus detection reagent; 50mM Tris acetate, pH 7.5; 10nM P. pyralis luciferase (Sigma #L9506) Control compounds used were two known firefly luciferase inhibitors (3-(5-(3-chlorophenyl)-1,2,4-oxadiazol-3-yl)benzoic acid and 5-(2-fluorophenyl)-3-phenyl-1,2,4-oxadiazole), and DMSO. Assay Summary: Three microliters of buffer containing firefly luciferase (final concentrations: 50mM Tris acetate, 10nM P. pyralis luciferase) are dispensed into each well of a Greiner white, solid-bottom 1536-well format plate using a flying reagent dispenser (FRD). These assay plates were then treated with 23nL of compound or DMSO using a Kalypsys pin tool, which allows for delivery of a 12-point intraplate titration of each compound to the assay plate (quantitative HTS), with final compound concentrations ranging from approximately ~38uM to 0.2nM. Three microliters of 2X Britelite Plus detection reagent was then delivered by FRD to each well. Luciferase activity was then measured using a ViewLux CCD imager (PerkinElmer), with an average exposure time of 2-30 seconds (2X binning, medium/high gain).

Chain of Luciferin 4-monooxygenase (Photinus pyralis) (P08659 whole entry, looked up): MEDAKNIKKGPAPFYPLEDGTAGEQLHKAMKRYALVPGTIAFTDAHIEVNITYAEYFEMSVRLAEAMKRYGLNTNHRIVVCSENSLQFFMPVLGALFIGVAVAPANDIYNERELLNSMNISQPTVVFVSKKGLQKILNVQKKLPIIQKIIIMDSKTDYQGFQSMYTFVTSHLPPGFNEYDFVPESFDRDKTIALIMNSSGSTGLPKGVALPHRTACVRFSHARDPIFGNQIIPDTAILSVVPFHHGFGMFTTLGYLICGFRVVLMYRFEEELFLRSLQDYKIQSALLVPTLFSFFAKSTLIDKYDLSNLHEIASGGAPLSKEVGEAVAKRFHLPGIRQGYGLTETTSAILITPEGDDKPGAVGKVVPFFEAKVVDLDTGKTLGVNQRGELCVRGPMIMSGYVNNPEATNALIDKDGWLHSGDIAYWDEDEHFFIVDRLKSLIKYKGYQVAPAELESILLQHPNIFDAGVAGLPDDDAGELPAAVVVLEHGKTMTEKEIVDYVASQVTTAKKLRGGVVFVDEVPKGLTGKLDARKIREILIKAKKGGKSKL

Potency, active:
O=C(Nc1c(Cl)cc(Cl)cc1-c1nc2ccccc2s1)c1ccc(Br)o1 17900 nM
CCCC(=O)Nc1nc2ccc(OCC)cc2s1 79.8 nM
O=C(Nc1ccc(-c2nc3ccccc3s2)cc1)C1=COCCO1 400 nM
COc1ccc(C(=O)Nc2ccccc2C(=O)Nc2ccccc2C(=O)O)cc1 11300 nM
Cn1c(N/N=C/c2cc3ccccc3nc2Cl)nc2ccccc21 12600 nM
COc1ccc2nc(NC(=O)c3cnccn3)sc2c1 2000 nM
Cc1ccc2nc(-c3ccc(NC(=O)CN4CCN(C(=O)c5ccco5)CC4)cc3)sc2c1 798 nM
COc1ccc2nc(NC(=O)c3ccc([N+](=O)[O-])o3)sc2c1 3560 nM
CC(C)c1ccc(-c2nc3ccccc3s2)cc1 22.5 nM
O=C(O)c1cccc(NC(=O)c2ccc(Cl)c(S(=O)(=O)N3CCCCCC3)c2)c1 3180 nM
Nc1ccc(-c2nc3ccc(N)cc3s2)cc1 565 nM
COc1cccc(-c2nc3ccccc3s2)c1 5650 nM
O=C(COC(=O)c1ccccc1[N+](=O)[O-])c1ccc2c(c1)OCO2 17.9 nM
C/C(=N\NC(=O)c1ccccc1NC(=O)c1ccc(Cl)cc1)c1ccncc1 15.9 nM
Cc1ccc2sc(-c3ccc(N)cc3)nc2c1 798 nM
COc1ccc2nc(NC(=O)c3ccco3)sc2c1 1590 nM
COc1ccc(C(=O)Nc2ccccc2C(=O)N/N=C/c2ccc(O)c(OC)c2)cc1 2 nM
Cc1ccc2nc(-c3ccc(N)cc3)sc2c1 895 nM

Potency, inactive:
Cc1c(NS(C)(=O)=O)cccc1-c1nc2ccccc2s1
O=C(Nc1ccccc1-c1nc2ccccc2s1)c1ccc(Br)o1
O=C(Cc1ccccc1)Nc1ccccc1C(=O)Nc1ccc(C(=O)O)cc1
COc1ccc2nc(NC(=O)C3CCN(S(=O)(=O)c4cccs4)CC3)sc2c1
Cc1ccc(C(=O)Nc2ccc(C(=O)O)cc2)cc1S(=O)(=O)NCc1ccccc1
O=C(Nc1ccccc1C(=O)O)c1cc(S(=O)(=O)Nc2ccccc2)ccc1Cl
COc1ccc2nc(NC(=O)c3ccc(S(=O)(=O)N4CCCC(C)C4)cc3)sc2c1 (stereo not given)
CCOc1ccc2nc(NC(=O)c3cc([N+](=O)[O-])ccc3N3CCOCC3)sc2c1
O=C(Nc1cccc(-c2nc3ccccc3s2)c1)C1=COCCO1
O=C(O)c1ccc(NC(=O)c2cc(S(=O)(=O)N3CCCCC3)c(Cl)cc2Cl)cc1
O=C(Nc1ccccc1C(=O)O)c1cccc(NC(=O)c2ccccc2Cl)c1
COc1ccc(C(=O)Nc2nc3ccc(OC)cc3s2)cc1
CC(C)(C)NC(=O)c1ccccc1-c1nc2ccccc2s1
COc1ccc2nc(NC(=O)c3cccc(S(=O)(=O)N4CCOCC4)c3)sc2c1
O=C(Nc1ccccc1C(=O)O)c1cccc(NC(=O)c2ccccc2Br)c1
O=C(O)c1ccc(NC(=O)c2ccccc2NC(=O)c2cccc(Br)c2)cc1
CC(=O)Nc1cccc(-c2nc3ccccc3s2)c1C
COc1ccc2nc(NC(=O)c3cccs3)sc2c1
COc1ccc(-c2nc3ccccc3s2)cc1NC(=O)c1ccc(F)cc1
Cc1cccc(NS(=O)(=O)c2cccc(C(=O)Nc3cccc(C(=O)O)c3)c2)c1
O=C(O)c1cccc(NC(=O)c2ccccc2NC(=O)c2ccco2)c1
O=C(O)c1ccc(NC(=O)c2ccccc2NC(=O)c2ccccc2Cl)cc1
